Source: PubChem
CYP2C9 inhib – inhibitors of human CYP2C9 | CYP2C9 Supersomes, luciferin-H conversion, luminescence | inhibition, % at 5 µM | actives 20% (n = 96,000) | AID 777;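 active means blocking of liver enzyme CYP2C9 beyond about 50% at 5 µM, limit read from the data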
Target sequence (P11712 whole entry, looked up): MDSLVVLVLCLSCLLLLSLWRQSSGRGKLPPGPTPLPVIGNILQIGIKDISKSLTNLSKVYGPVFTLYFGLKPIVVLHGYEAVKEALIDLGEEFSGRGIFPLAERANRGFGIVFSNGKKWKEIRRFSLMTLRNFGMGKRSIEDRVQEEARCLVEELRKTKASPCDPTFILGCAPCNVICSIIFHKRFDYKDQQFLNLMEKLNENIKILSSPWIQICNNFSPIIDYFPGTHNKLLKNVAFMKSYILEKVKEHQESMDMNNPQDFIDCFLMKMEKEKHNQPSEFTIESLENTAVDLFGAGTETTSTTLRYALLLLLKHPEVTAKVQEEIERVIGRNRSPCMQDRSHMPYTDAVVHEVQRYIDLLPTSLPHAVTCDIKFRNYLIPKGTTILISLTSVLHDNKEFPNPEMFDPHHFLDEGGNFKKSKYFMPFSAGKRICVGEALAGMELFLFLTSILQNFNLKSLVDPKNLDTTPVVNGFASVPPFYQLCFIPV
CYP2C19 inh – human CYP2C19 inhibition; CYP2C19 Supersomes, luciferin-H EGE luminescence, 30 min; inhibition, % at 5 µM; actives 21% (n = 96,000); AID 778;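 active means CYP2C19 inhibition above a set limit at 5 µM in the primary screen, cut at about 50% in these data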
sEH act – soluble epoxide hydrolase (human) activation | P34913 | purified human sEH enzymatic activity, activator screen | activation, % at 2 µM | actives 0.04% (n = 91,000); in the data active means activation above about 37%
CYP2C9 activ – CYP2C9 (human) activation. AID 1024. activation factor at 5 µM. recombinant CYP2C9, luciferin-H conversion, luminescence; active compounds read high; factor 1 = untreated enzyme, 0 = blocked. actives 1.4% (n = 96,000). P11712;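 active means activation factor of 2 or more for CYP2C9 at a 5 µM dose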
sEH inhibitor – soluble epoxide hydrolase (human) inhibition | inhibition, % at 2 µM | AID 707 | recombinant human sEH enzymatic activity assay | actives 0.34% (n = 91,000) | P34913; in the data active means inhibition above about 80%
CYP2C19 activ – cytochrome P450 2C19 (human) activation; 96,000 tested, under 10 active; P33261; AID 1025; recombinant CYP2C19, luciferin-H EGE luminescence; active compounds read high; 0 = fully inhibited enzyme, 1 = untreated enzyme; activation factor at 5 µM;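 active means activation factor of at least 2 at 5 µM in the primary screen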
A number is an active result. A selection: hits, their analogues and other compounds. The true share with any hit is near 27%.

For Cc1c(NS(=O)(=O)c2ccc3c(c2)n(C)c(=O)n3C)c(=O)n(-c2ccccc2)n1C the results were CYP2C9 inhib inactive, CYP2C19 inh inactive, sEH act inactive, CYP2C9 activ inactive, sEH inhibitor inactive and CYP2C19 activ inactive.
Screening CC1(C)C=C(c2ccc(O)cc2)CC(C)(C)N1 returned CYP2C9 inhib inactive, CYP2C19 inh inactive, sEH act inactive, CYP2C9 activ inactive, sEH inhibitor inactive and CYP2C19 activ inactive.
`S=C(Nc1ccccn1)c1ccccn1` gave CYP2C9 inhib 51, CYP2C19 inh 66, sEH act inactive, CYP2C9 activ inactive, sEH inhibitor inactive and CYP2C19 activ inactive.
For O=C(OCCOCCN=C1NS(=O)(=O)c2ccccc21)C1CC(=O)N(c2ccccc2)C1 (stereo unspecified) the results were CYP2C9 inhib inactive, CYP2C19 inh inactive, sEH act inactive, CYP2C9 activ inactive, sEH inhibitor inactive and CYP2C19 activ inactive.
Screening Cc1cccc2cc(CN(Cc3ccco3)C(=O)N3CCCC3)c(=O)[nH]c12 returned CYP2C9 inhib inactive, CYP2C19 inh inactive, CYP2C9 activ inactive and CYP2C19 activ inactive.
COc1ccc2cc(CN(Cc3cccs3)Cc3nnnn3Cc3ccccc3)c(=O)[nH]c2c1 was read as sEH act inactive and sEH inhibitor inactive.
For Cc1cc(Cl)c(S(=O)(=O)NCc2cccnc2)cc1OCC(=O)NC1CCCCC1 the results were CYP2C9 inhib 58, CYP2C19 inh inactive, sEH act inactive, CYP2C9 activ inactive, sEH inhibitor inactive and CYP2C19 activ inactive.
For Clc1ccc(C(c2nnnn2C2CCCC2)N2CCSCC2)cc1 (stereo unspecified) the results were CYP2C9 inhib 79, CYP2C19 inh 63, sEH act inactive, CYP2C9 activ inactive, sEH inhibitor inactive and CYP2C19 activ inactive.
`COc1ccc(-n2nc(C(=O)NCC(=O)NCc3ccco3)c3ccccc3c2=O)cc1Cl` gave CYP2C9 inhib inactive, CYP2C19 inh inactive, sEH act inactive, CYP2C9 activ inactive, sEH inhibitor inactive and CYP2C19 activ inactive.
`S=C(NCCc1ccccc1)Nc1ccc(Cl)cc1Cl` gave CYP2C9 inhib inactive, CYP2C19 inh 85.6, sEH act inactive, CYP2C9 activ inactive, sEH inhibitor inactive and CYP2C19 activ inactive.
`Cc1cccc(C)c1NC(=O)CSc1nc(-c2ccco2)cc(C(F)(F)F)n1` gave sEH act inactive and sEH inhibitor inactive.
CCOC(=O)CNC(=O)CSc1nc2sc(C)c(C)c2c(=O)n1C was read as CYP2C9 inhib 50, CYP2C19 inh 70, sEH act inactive, CYP2C9 activ inactive, sEH inhibitor inactive and CYP2C19 activ inactive.
Cc1cnn(CCC(=O)NNC(=S)Nc2cccc(Cl)c2)c1 was read as CYP2C9 inhib inactive, CYP2C19 inh inactive, sEH act inactive, CYP2C9 activ inactive, sEH inhibitor inactive and CYP2C19 activ inactive.
Screening Cc1cc(C)nc(N2CCCC(C(=O)NCCC3=CCCCC3)C2)n1 (stereo unspecified) returned CYP2C9 inhib inactive, CYP2C19 inh 73.3, CYP2C9 activ inactive and CYP2C19 activ inactive.
N#C/C(C(N)=O)=C1/CCc2ccccc2N1 was read as CYP2C9 inhib inactive, CYP2C19 inh inactive, sEH act inactive, CYP2C9 activ inactive, sEH inhibitor inactive and CYP2C19 activ inactive.
CC(C)(C)c1ccc(S(=O)(=O)N2CCCC2C(=O)NC2=NCCS2)cc1 (stereo unspecified) was read as CYP2C9 inhib 76, CYP2C19 inh inactive, sEH act inactive, CYP2C9 activ inactive, sEH inhibitor inactive and CYP2C19 activ inactive.
For O=C(CCNS(=O)(=O)c1cccc2nsnc12)NC1CCN(Cc2ccccc2)CC1 the results were CYP2C9 inhib inactive, CYP2C19 inh inactive, CYP2C9 activ inactive and CYP2C19 activ inactive.
O=C(Oc1cc(-c2ccccc2)no1)c1ccc(Cl)cc1 was read as CYP2C9 inhib inactive, CYP2C19 inh inactive, sEH act inactive, CYP2C9 activ inactive, sEH inhibitor inactive and CYP2C19 activ inactive.
For O=C(NC1CCCC1)C(c1ccncc1)N(Cc1cccs1)C(=O)c1csnn1 (stereo unspecified) the results were CYP2C9 inhib 54, CYP2C19 inh inactive, sEH act inactive, CYP2C9 activ inactive, sEH inhibitor inactive and CYP2C19 activ inactive.
`COC(=O)c1cccc(S(=O)(=O)N(Cc2ccco2)Cc2cc3ccc(OC)cc3[nH]c2=O)c1` gave CYP2C9 inhib 51.5, CYP2C19 inh inactive, sEH act inactive, CYP2C9 activ inactive, sEH inhibitor inactive and CYP2C19 activ inactive.
`CCOC(=O)Cc1csc(NC(=O)c2cnc3scc(C)n3c2=O)n1` gave sEH act inactive and sEH inhibitor inactive.
Screening COc1ccc(CC(=O)Nc2nnc(SCc3ccccc3)s2)cc1S(=O)(=O)N1CCOCC1 returned CYP2C9 inhib 90.4, CYP2C19 inh 90.7, sEH act inactive, CYP2C9 activ inactive, sEH inhibitor inactive and CYP2C19 activ inactive.
`O/N=C1/C2C3CC4C5C3C1C5C1(OCCO1)C42` (stereo unspecified) gave CYP2C9 inhib inactive, CYP2C19 inh inactive, CYP2C9 activ inactive and CYP2C19 activ inactive.
For Cc1cc(C(=O)NC(C)C)on1 the results were CYP2C9 inhib inactive, CYP2C19 inh inactive, sEH act inactive, CYP2C9 activ inactive, sEH inhibitor inactive and CYP2C19 activ inactive.
CCOc1ccccc1OCC(=O)Nc1ccc(N2CCCCC2)cc1 was read as CYP2C9 inhib inactive, CYP2C19 inh inactive, sEH act inactive, CYP2C9 activ 2.6, sEH inhibitor inactive and CYP2C19 activ inactive.
COc1ccc(S(=O)(=O)Nc2cc(C(C)C)c(O)cc2C)cc1 was read as CYP2C9 inhib inactive, CYP2C19 inh 88, sEH act inactive, CYP2C9 activ inactive, sEH inhibitor inactive and CYP2C19 activ inactive.
`O=c1ccc(/C=C/c2ccccc2)nn1Cc1ccc(Cl)cc1Cl` gave CYP2C9 inhib inactive, CYP2C19 inh inactive, sEH act inactive, CYP2C9 activ inactive, sEH inhibitor inactive and CYP2C19 activ inactive.
For COc1ccc(OC)c(S(=O)(=O)N2c3ccccc3CC2C)c1 (stereo unspecified) the results were CYP2C9 inhib 79, CYP2C19 inh 75, sEH act inactive, CYP2C9 activ inactive, sEH inhibitor inactive and CYP2C19 activ inactive.
For CCCCSc1nnc2c(n1)OC(C(=O)c1ccccc1)Nc1ccccc1-2 (stereo unspecified) the results were CYP2C9 inhib 87.3, CYP2C19 inh inactive, sEH act inactive, CYP2C9 activ inactive, sEH inhibitor inactive and CYP2C19 activ inactive.
COc1cc(C(=O)NC(=S)Nc2ccc3oc(=O)ccc3c2)cc(OC)c1OC was read as CYP2C9 inhib inactive, CYP2C19 inh inactive, sEH act inactive, CYP2C9 activ inactive, sEH inhibitor inactive and CYP2C19 activ inactive.
For O=C(Nc1ccc2c(c1)OCO2)c1ccc(Br)o1 the results were CYP2C9 inhib 60, CYP2C19 inh 85, sEH act inactive, CYP2C9 activ inactive, sEH inhibitor inactive and CYP2C19 activ inactive.
For Brc1ccc(NC2=Nc3ccccc3CC2)cc1 the results were CYP2C9 inhib inactive, CYP2C19 inh 52, sEH act inactive, CYP2C9 activ inactive, sEH inhibitor inactive and CYP2C19 activ inactive.
